Assay results published in PMC7819943, “Rice protein-binding microarrays: a tool to detect cis-acting elements near promoter regions in rice”.
Whole data set: some 35,000 sequences, median “fluorescence intensity (a.u.)” near 10,000, cut for the highest 2% near 52,000. This excerpt belongs to a sample that is enriched for the highest values.

Target: T1, OsWOX13 (Oryza sativa, UniProt Q5QMM3 1-267)
T1 sequence: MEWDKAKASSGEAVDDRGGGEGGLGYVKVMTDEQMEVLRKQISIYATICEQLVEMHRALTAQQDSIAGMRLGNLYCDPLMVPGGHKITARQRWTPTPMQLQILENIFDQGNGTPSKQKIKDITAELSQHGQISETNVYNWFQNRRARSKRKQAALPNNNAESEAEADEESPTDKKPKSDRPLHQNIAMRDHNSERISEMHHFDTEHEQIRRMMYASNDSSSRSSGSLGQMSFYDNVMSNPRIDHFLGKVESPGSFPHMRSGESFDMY
Test: protein-binding microarray (RPBM); PBS, 2% BSA, 51.3 ng/ul salmon testes DNA, 50 uM zinc acetate, 200 nM TF, 25 C, 1 h; high values mean tight binding
Conditions: protein: recombinant; tags: N-terminal polyhistidine and DsRed monomer fusion (pET32a); label: CyDye5-dUTP incorporated in the synthesized complementary strand; 3' TTTTT single-stranded linker to array surface; dsDNA, one strand shown
Outline: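 Ni–NTA purification followed expression in E. coli BL21-CodonPlus of transcription factors fused N-terminally to a polyhistidine tag and DsRed. At 200 nM in PBS with 2% BSA, salmon testes DNA and 50 µM zinc acetate, the protein was incubated for 1 h at 25 °C with a custom Agilent array that had been primer-extended with Cy5-dUTP and blocked with 2% BSA. After washing, the array was read on an Axon 4000B scanner. The binding signal is per-feature fluorescence intensity in arbitrary units.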

Sequence | binding signal
AAACATTAATTAATACCATAATAGTTAGGTGACAATTGACCGGAGTCACCTAGTGCAG | 27100 fluorescence intensity (a.u.)
TCAATTAATATATAATTGGCATTGGGTTTGATCATCTCTGCGGAGTCACCTAGTGCAG | 50700 fluorescence intensity (a.u.)
CAGATTAAAATTTCTGCTCAAGCTAGCCATCGATCATCTGCGGAGTCACCTAGTGCAG | 3930 fluorescence intensity (a.u.)
TCACAAAATAATTAACTTTAAAATTAAATTTTAGCAGCAGCGGAGTCACCTAGTGCAG | 15100 fluorescence intensity (a.u.)
AAATTTTAAATTTTAGTAAAATTTGTTCGGTCTTTCTCTCCGGAGTCACCTAGTGCAG | 5920 fluorescence intensity (a.u.)
TATATAATTTATTTAATTGGATTTACCAGTTTAAGGGGTTCGGAGTCACCTAGTGCAG | 54300 fluorescence intensity (a.u.)
TAAACCAATTACAATGATTATTTTCAACCGACCACCGATTCGGAGTCACCTAGTGCAG | 23300 fluorescence intensity (a.u.)
AATACACATTGACAGATGAGTTAACGCCCGTGACAGGCTGCGGAGTCACCTAGTGCAG | 20500 fluorescence intensity (a.u.)
ATTAATTAATTAGTCGGCCAACCTAGCTGTTGACTGGGAACGGAGTCACCTAGTGCAG | 55900 fluorescence intensity (a.u.)
CAAATGATGGAGGTTTCAAATTATACTGTACTTCAGCCATCGGAGTCACCTAGTGCAG | 7400 fluorescence intensity (a.u.)
GTACCTACCAGTAATTAATCAGCAGGCTCACTGTAATCAACGGAGTCACCTAGTGCAG | 3470 fluorescence intensity (a.u.)
GAAAATTATGTACATCCTCCGCTTAAAGATGACTATGAATCGGAGTCACCTAGTGCAG | 4540 fluorescence intensity (a.u.)
AATTGATTAAGATGATGATGAAAGATAATACAGCTCGATCCGGAGTCACCTAGTGCAG | 27100 fluorescence intensity (a.u.)
CACATTGACCAAAATTTAATGTTTGTTTCCTACTAGTGTGCGGAGTCACCTAGTGCAG | 4440 fluorescence intensity (a.u.)
ATAACAGTGATTGATCTGTTAAATATCCGATACGGGTAGGCGGAGTCACCTAGTGCAG | 65200 fluorescence intensity (a.u.)
CTTAATAACTTTCTCGGATTTAATGTGTGACTCACCATTCCGGAGTCACCTAGTGCAG | 3340 fluorescence intensity (a.u.)
ATGGGTGATTAATCCTAGAATAATGTATCTAGACAGAATCCGGAGTCACCTAGTGCAG | 4120 fluorescence intensity (a.u.)
AGAGTTCTGATTGAATTTGAACAGAAGCGGTGCTTTTGGACGGAGTCACCTAGTGCAG | 38800 fluorescence intensity (a.u.)
AGCTAATTAAGCTAGTGAGAGCTAGTGGAGGTACATGGCTCGGAGTCACCTAGTGCAG | 11600 fluorescence intensity (a.u.)
AGGACTACTATAATTGCAACTGAAATAAAACCTTGGCTTGCGGAGTCACCTAGTGCAG | 5450 fluorescence intensity (a.u.)
TTTTGAAATTTCAGATTATTTTGTGTGGTTTTGTAATTTGCGGAGTCACCTAGTGCAG | 4570 fluorescence intensity (a.u.)
GATGGACCAATTTGATTGTTGTTGGATTCTACGATGCATGCGGAGTCACCTAGTGCAG | 9950 fluorescence intensity (a.u.)
GACAGTTTGATTTCCTCTTGTGTTTATGCATTATTTTGTGCGGAGTCACCTAGTGCAG | 3640 fluorescence intensity (a.u.)
ATGATTTACTATTAATCTAGTCTATTGCTGAGATATACATCGGAGTCACCTAGTGCAG | 11000 fluorescence intensity (a.u.)
